# From PubChem
# Pf growth 96h: P. falciparum growth inhibition at 96 hours | P. falciparum luciferase reporter growth, 96 h | Potency, µM (highest dose often 28.7 µM), for inactives: at the highest dose activity change, negative = inhibition, actives largely listed as inhibitors | 6.9% of 320,000 active; further: potency means the concentration at half of the fitted maximal effect
#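 96 h incubation, 37 C, 5% CO2, of luciferase-reporter P. falciparum-infected RBCs (2% hematocrit, 0.05% parasitemia final) with test compounds; endpoint luminescence.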
# Pf growth 48h: inhibits P. falciparum growth in the first generation, 48 h; P. falciparum luciferase growth in erythrocytes, 48 h; Potency, µM (top dose mostly 28.7 µM), without a hit: top-dose activity change, negative = inhibition, most hits filed as inhibitors; 5.9% of 310,000 active; AID 504832; further: potency means the concentration at half of the fitted maximal effect
#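 Firefly luciferase activity from engineered P. falciparum reports growth; inhibitors lower the luminescent signal. Cultures contained 2% hematocrit erythrocytes at 0.1% final parasitemia.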
# HCMV antiviral: inhibitors of human cytomegalovirus. activity change, negative = inhibition, % at 57.5 µM. HFF cells, HCMV-luciferase reporter, 72 h; hits give low values. 4.5% of 410,000 active. AID 1259415; in the data active means activity change below about -60%; inconclusive means no clear call, values can overlap the other calls; inactive means above about -39%
#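 Steps: HFFs plated, 16 h 37C; compounds added; HCMV-luciferase added to MOI 1 PFU/cell; 72 h 37C; OneGlo reagent, 5 min room temperature; luminescence read, normalized to controls.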
# HCV inhibitor: inhibitors of hepatitis C virus infection; Huh7.5.1 HCVcc-Cre infection, luciferase reporter, 44 h; Potency, µM (highest dose often 41.8 µM), for inactives: at the top dose activity change, negative = inhibition, hits mostly inhibitors; 3.4% of 340,000 active; AID 651820; further: potency means the concentration at half of the fitted maximal effect
#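 Seed cells (1,000/well) for 4 h; treat with compound and infect with HCVcc-Cre, moi about 0.5. Incubate 44 h, then detect luciferase activity.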
# * marks the source's active call; other numbers are inactive results; u = inconclusive; x = not tested or not shown. Sampled rows, rich in hits. Any-hit rate of the full collection: about 13%. Unless noted, the call rests on the fitted dose curve; in most records, active means well fitted inhibition curve with a large enough effect; inconclusive means small, poorly fitted or top-dose-only effect, or another doubt; inactive means no such curve, though single readings can be large or run the other way. On the % scale 0 is the no-effect control and ±100 the full control effect.
SMILES,Pf growth 96h,Pf growth 48h,HCMV antiviral,HCV inhibitor
O=c1cc2oc3cc(O)c(O)cc3c(-c3ccccc3O)c-2cc1O,3.7µM*,4.15µM*,x,-26.9%
CC(C)NC(=O)N1Cc2cc(C(=O)NC3CCCC3)nc(-c3cccc(-c4cccnc4)c3)c2[C@@H]1CCO,x,x,-18.1,x
O=S(=O)(Cc1ccccc1)Oc1ccccc1,-14.2%,29.0%,-62.5*,10.8%
CC(=O)Nc1ccc(-c2csc(NC(=O)c3ccc(C)o3)n2)cc1,9.28µM*,x,38.8,-17.1%
Cc1cc(=O)c2ccccc2n1Cc1ccccc1,u,-4.3%,-69.8*,12.6µM*
CCOC(=O)C1=C(C)OC(N)=C(C#N)C1c1cc2ccccc2nc1N1CCCCC1 (centres undefined),1.31µM*,-12.4%,x,3.7%
CSc1ccccc1NC(=O)Cn1nc([N+](=O)[O-])c(Cl)c1C,5.2%,22.5%,-30.6,-8.9%
COc1cccc(N/C(SC)=C(/C#N)C(=O)NCc2cccs2)c1,16.4%,8.5%,2.5,2.0%
Cc1cc(C)n(-c2nc(-n3nc(C)cc3C)c3c4c(sc3n2)COC(C)(C)C4)n1,1.04µM*,u,-7.0,x
O=C(NCc1ccc(C(F)(F)F)cc1)C12CN(Cc3ccccc3)CC1C(c1cccc([N+](=O)[O-])c1)=NO2 (centres undefined),9.28µM*,9.28µM*,-6.2,u
CCc1nc2ccc(C(=O)NCc3ccc(SC)cc3)cc2nc1CC,x,x,77.5,x
COc1cc([C@@H]2CC=C(C(=O)O)[C@H](c3ccccc3F)N2S(=O)(=O)c2ccc(C)cc2)cc(OC)c1OC,10.4µM*,10.4µM*,-24.6,30.2%
Cc1c(C(=O)NCc2ccc(OC(C)C)cc2)sc2ncnc(N(C)C3CCCCC3)c12,x,x,-3.5,x
CCCCCCSc1cccc(-c2nc3cc(C)ccn3c2NCc2ccccc2)c1,u,u,55.4,-21.4%
CCOC(=O)c1sc(NC(=O)CNCc2ccccn2)c(C(=O)OCC)c1C,0.415µM*,1.04µM*,-11.5,4.4%
CN(C)S(=O)(=O)c1ccc2c(c1)C(=NNC(N)=O)c1cc(S(=O)(=O)N(C)C)ccc1-2,33.9%,3.5%,-33.5,3.9%
COc1ccc(C)cc1NC(=O)CCn1nc(C)cc1C,x,x,10.8,x
CCCn1c(NC(=S)Nc2ccccc2)nc2ccccc21,42.3%,u,48.4,3.4%
CC(NC(=O)c1cc(S(=O)(=O)N2CCOCC2)ccc1N1CCCC1)c1ccc(Cl)c(Cl)c1 (centres undefined),u,u,-23.9,-19.6%
COc1ccccc1/C=C/C(=O)c1ccccc1,37.1%,46.0%,6.3,-18.7%
O=C(NCC(c1ccco1)N1CCCC1)c1ccc(Cl)cc1 (centres undefined),0.928µM*,x,-26.3,-23.3%
CC(C)(C)c1ccc(C(=O)OCC(=O)NC2CC2)cc1,u,9.28µM*,-18.2,-12.1%
O=C1CC(O)C(Cc2ccccc2)N1 (centres undefined),x,x,-1.9,x
Cc1ccc2c(C)nc(Nc3nc(CSc4nnc(C)s4)cc(=O)[nH]3)nc2c1,u,u,-98.5*,u
O=C(c1ccccc1)C12COc3ccccc3C1ON=C2c1ccccc1 (centres undefined),x,x,-16.2,x
SMILES,Pf growth 96h,Pf growth 48h,HCMV antiviral,HCV inhibitor
COc1cccc(C(=O)NC2CCNCC2)c1,u,-11.4%,-13.8,6.1%
COc1cc(C2=NOC(C(=O)NCc3ccc(F)cc3)C2)cc(OC)c1OC (centres undefined),x,u,-83.8*,u
O=C(NCc1ccc2c(c1)OCO2)C12CN(Cc3ccccc3)CC1C(c1cccc([N+](=O)[O-])c1)=NO2 (centres undefined),u,9.28µM*,-3.7,-23.3%
CCCN(CCC)C(=O)Cn1c(=O)n(Cc2ccc(C(=O)NCCc3ccc(OC)c(OC)c3)cc2)c(=O)c2ccccc21,x,x,5.1,x
CC(=O)c1ccc(N2CCN(C(=O)c3cc4cc5cc(C)ccc5nc4s3)CC2)cc1,x,x,3.5,x
O=C(Nc1cccc(F)c1F)C1CCN(c2ncccn2)CC1,x,x,-13.9,x
COc1ccc(-c2c(-c3ccc(OC)c(C)c3O)n[nH]c2C)cc1,11.7µM*,-11.6%,u,-20.5%
CCOC(=O)N1CCC(NC(=O)c2ccc3c(c2)N(C)CCS3)CC1,u,11.7µM*,-12.0,7.3%
CCCC(=O)Nc1cccc(-c2cn3c(C)csc3n2)c1,x,x,-12.0,x
CCOC(=O)c1c(C)n(C)c2ccc(O)c(CN3CCCCC3)c12,x,u,-17.6,13.1%
O=C1c2cccnc2C(=O)N1C1CCCCC1,208.5%,21.6%,-6.1,0.0%
COC(=O)C(C)NC(=O)N1CCN(c2nnc(C)c3c(C)n(-c4ccc(Cl)cc4)nc23)CC1 (centres undefined),x,x,-2.1,x
O=C(/C=C/c1ccccc1)c1ccccc1,u,13.6%,-17.5,10µM*
CN(C(=O)CN1CCN(c2cc(-c3ccc(-c4ccccc4)cc3)ncn2)CC1)c1ccccc1,x,x,-66.8*,x
CC(C)Cc1nc2c(nnn2Cc2ccccc2F)c(=O)[nH]1,9.28µM*,u,-36.8,-9.4%
CCc1ccc(S(=O)(=O)c2nnn(-c3cccc(C)c3)c2N)cc1,x,x,-39.3,x
CCc1ccc(NC(=O)Cn2c(=O)n(CCCCC(=O)NCCc3ccc(Cl)cc3)c(=O)c3ccccc32)cc1,x,x,0.2,x
CCn1c(C)nc2cc(C(=O)N=Nc3c(O)[nH]c4c(C)cc(C)cc34)ccc21,6.57µM*,9.28µM*,-37.3,7.6%
O=C(CCCn1c(=O)[nH]c2ccsc2c1=O)N1CCCCC1,12.9%,29.2%,-20.2,18.8%
COC(=O)c1ccc(NC(=O)c2cc(=O)c3ccc(C)cc3o2)cc1,x,x,-6.3,x
CCCOc1ccc(C(=O)Nc2nonc2-c2ccc(OCC)cc2)cc1,x,x,9.9,x
O=C1c2ccccc2C(=O)N1CC(O)Cn1nnc2ccccc21 (centres undefined),9.28µM*,-2.7%,-1.5,14.2%
CC(C)(C)c1ccc(OCCn2cc(C(=O)c3ccco3)c3ccccc32)cc1,x,x,-3.1,x
COc1cccc(CN(C)C(=O)CCc2nnc(-c3ccsc3)o2)c1,u,10.4µM*,46.1,7.2%
N#Cc1cc2c(nc1SCC(O)CS(=O)(=O)Cc1ccc(Cl)cc1)CCCC2 (centres undefined),u,x,-63.6*,u
CC1CCCc2sc3ncn(N)c(=N)c3c21 (centres undefined),-27.9%,8.3%,-63.2*,u
CCCCc1c(C)c(C#N)c2[nH]c3ccccc3n2c1=O,x,u,-72.9*,-17.1%
CCOc1ccc(S(=O)(=O)NCC(c2ccco2)S(=O)(=O)c2cccs2)cc1 (centres undefined),x,x,-25.8,x
